# A number with no mark means an inactive call. Results filed as inconclusive are left out. A call without a number means that no potency is given here. For some of these results: Results with a measured potency or affinity are listed apart. The source made the active and inactive calls. Unless noted, the rule behind the calls is not given here.
# Experiments:
# [1] = Ebola virus entry assay, ratio channel
# [2] = Ebola virus entry assay, green channel fluorescence
# [3] = Ebola virus entry assay, reporter ratio channel; Channel type: primary
# [4] = Ebola virus entry assay, blue channel (ratio component)
# [5] = qHTS Assay for Identifying Gametocytocidal Compounds (AID 743244; active = well fitted curve in the direction sought with a large enough effect; an effect the other way counts as inactive or inconclusive; note: potency is the fitted concentration of half-maximal effect;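 for max response: actives lower the fluorescent signal which means gametocytes are killed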); details: P. falciparum 3D7 stage III-V gametocytes, alamarBlue, 72 h; max response: active compounds read low
# Method in brief: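 Stage III–V gametocytes of P. falciparum 3D7 were seeded at 20,000 cells/well onto pre-dispensed compounds. After 72 h, 37 °C, 5% CO2, alamarBlue was added for another 24 h.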
# [6] = qHTS assay for cell viability of HEK293 cells (AID 743288; active = well fitted curve in the direction sought with a large enough effect; an effect the other way counts as inactive or inconclusive; note: nearly all actives have a fitted effect of over 50% in size); details: ATP luminescence (CellTiter-Glo), 18 h; max response: active compounds read low
# Method in brief: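 HEK293 parental, 2,000 cells/well; ≥5 h pre-incubation 37 C; pintool compound addition; 18 h, 37 C; CellTiter-Glo 30 min RT; luminescence read.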
# [7] = qHTS assay for cell viability of the p53RE-bla HCT-116 cell line (AID 743292; active = well fitted curve in the direction sought with a large enough effect; an effect the other way counts as inactive or inconclusive; note: nearly all actives have a fitted effect of over 55% in size); details: p53RE-bla HCT-116 viability, ATP luminescence, 16 h; series mostly up to 95 µM
# Method in brief: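 Intracellular ATP of p53RE-bla HCT-116 cells measured by luciferase luminescence following 16 h compound incubation at 37 C; DMSO-only wells served as vehicle controls.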
SMILES,outcome [1],outcome [2],outcome [3],outcome [4],max response [5] [%],max response [6] [%],Potency [7],AC50 [3],Potency [5]
N=C1N=C(N)c2cc3ccccc3cc21,inactive,inactive,inactive,inactive,,,,,
O=[N+]([O-])c1cc([N+](=O)[O-])c2ccccc2c1,inactive,inactive,inactive,inactive,-17.3,-3.94,inactive,,
CO/C=C(/C(=O)OC)c1ccccc1Oc1cc(Oc2ccccc2C#N)ncn1,inactive,inactive,,,18.4,-25.4,inactive,31.6 µM (active),
O=C(O)COc1nc(Cl)c(Cl)cc1Cl,inactive,inactive,inactive,inactive,14.5,-10.3,inactive,,
Oc1ccc2c3c1O[C@H]1[C@@H](O)C=C[C@H]4[C@@H](C2)NCC[C@@]341,inactive,inactive,inactive,inactive,4.91,,,,
O=[N+]([O-])c1ccc([As](=O)(O)O)cc1,inactive,inactive,inactive,inactive,,,,,10 µM (active)
Nc1ccc([N+](=O)[O-])cc1,inactive,inactive,inactive,inactive,-13.4,-4.75,inactive,,
CC(C)Oc1cccc(NC(=O)c2ccccc2C(F)(F)F)c1,inactive,inactive,inactive,inactive,15.7,-13.1,inactive,,
CS(=O)(=O)c1ccc(C(=O)C2C(=O)CCCC2=O)c([N+](=O)[O-])c1,inactive,inactive,inactive,inactive,-23.2,-4.44,inactive,,

# Source: PubChem BioAssay (NCATS)
